Reference: PubChem BioAssay (NCATS)
Records with an inconclusive call do not appear. The source made the active and inactive calls. Calls come from the whole dose curve; as a rule, active = well fitted cell-killing curve with a large enough effect; inconclusive = small, poorly fitted or top-dose-only effect; inactive = flat fitted curve, though single readings scatter.

Test: qHTS of pediatric cancer cell lines to identify multiple opportunities for drug repurposing: Primary screen for control Hh wild type fibroblast cells (AID 1347106);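 note: a drop in luminescence marks cytotoxicity and a rise apparent proliferation; nearly all actives have a fitted effect of over 55% in size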
Settings: Hh wild-type fibroblast viability, CellTiter-Glo luminescence, 48 h; series mostly up to 46 µM
Method in brief: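 Cells (500-1,000/well) in growth media were settled 5 h at 37 degrees C, then given compounds for 48 h. Viability was read as CellTiter-Glo luminescence. Primary runs used MIPE at 11 points (0.78 nM-46 µM) and NPC at 8 points (0.59 nM-46 µM); follow-ups used 11 points.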
In the case of `Nc1ccccc1`, the outcome is reported as “inactive”.
For `CCN[C@@H](C)Cc1ccccc1`, the outcome was “inactive”.
In the case of `CNCC(=O)c1ccc(O)c(O)c1`, the outcome is reported as “inactive”.
For `COP(=S)(OC)Oc1ccc(SC)c(C)c1`, the outcome was “inactive”.
In the case of `Clc1cccc(SC2CCNCC2)n1`, the outcome is reported as “inactive”.
For `CC(C)c1c(CN(C)C(C)Cc2ccccc2)n(C)n(-c2ccccc2)c1=O` (stereo not drawn), the outcome was “inactive”.
For `COc1ccc2c3c1O[C@H]1[C@H](O)CC[C@H]4[C@@H](C2)N(C)CC[C@@]341`, the outcome was “inactive”.
In the case of `CCN[C@H](C)Cc1cccc(C(F)(F)F)c1`, the outcome is reported as “inactive”.
With `COc1cccc([C@@]2(O)CCCC[C@@H]2CN(C)C)c1` the outcome was “inactive”.
With `COC1CC(=C(c2cccs2)c2cccs2)C[N+](C)(C)C1` (stereo not drawn) the outcome was “inactive”.
With `C#C[C@]1(O)CC[C@H]2[C@@H]3CCC4=CC(=O)CC[C@]4(C)[C@H]3CC[C@@]21C` the outcome was “inactive”.
In the case of `CCN[C@@H](C)Cc1cccc(C(F)(F)F)c1`, the outcome is reported as “inactive”.
With `COc1cc(CC(C)N)cc(OC)c1OC` (stereo not drawn) the outcome was “inactive”.
In the case of `C=CCC1([C@H](C)CCC)C(=O)NC(=O)NC1=O`, the outcome is reported as “inactive”.
In the case of `O=C1c2ccccc2C(=O)C1C(=O)C(c1ccccc1)c1ccccc1`, the outcome is reported as “inactive”.
In the case of `NC(=O)CS(=O)C(c1ccccc1)c1ccccc1` (stereo not drawn), the outcome is reported as “inactive”.
For `ClCCN1CCCC1`, the outcome was “inactive”.
In the case of `CC(C)NC(C)C`, the outcome is reported as “inactive”.
With `CC(=O)C1CCOC1=O` (stereo not drawn) the outcome was “inactive”.
For `CNC(C)(C)Cc1ccccc1`, the outcome was “inactive”.
In the case of `CN1C(=O)CCS(=O)(=O)C1c1ccc(Cl)cc1` (stereo not drawn), the outcome is reported as “inactive”.
For `O=C1OC(c2ccc(O)c(S(=O)(=O)O)c2)(c2ccc(O)c(S(=O)(=O)O)c2)c2c(Br)c(Br)c(Br)c(Br)c21`, the outcome was “inactive”.
In the case of `CN1C(=O)NC(=O)C(C)(C2=CCCCC2)C1=O` (stereo not drawn), the outcome is reported as “inactive”.
